PubChem BioAssay (NCI)
The panel holds about 79,000 compounds, 15% with a hit somewhere; the sample as a whole holds those more often. Activity calls are given as the source filed them. No stated cut-off is given here; in the data, active means growth inhibition above about 70%; inactive means the rest.

How the values were obtained:
[1] = NCI Yeast Anticancer Drug Screen. Data for the rad52 strain (AID 147);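 further: 0% = growth of vehicle-treated control cultures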; conditions: S. cerevisiae rad52 mutant growth inhibition, stronger effect = higher value
Summary of the method: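 Measured: yeast growth inhibition. System: strain with a defined DNA damage repair alteration. Reference: vehicle-treated control cultures.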

[2] = NCI Yeast Anticancer Drug Screen. Data for the wt1 strain (AID 149);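 further: 0% = growth of vehicle-treated wt1 cultures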; conditions: S. cerevisiae wt1 strain (SPY 50644) growth inhibition, stronger effect = higher value
Summary of the method: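 Readout: yeast growth inhibition, normalised to vehicle controls, in the wt1 strain exposed to test compounds.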

[3] = NCI Yeast Anticancer Drug Screen. Data for the rad50EPP+ strain (AID 151);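 further: 0% = growth of vehicle-treated control cultures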; conditions: S. cerevisiae rad50 mutant strain, stronger effect = higher value
Summary of the method: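 One strain with a rad50 alteration (rad50EPP+) was compound-treated, its growth then compared to that of vehicle controls.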

[4] = NCI Yeast Anticancer Drug Screen. Data for the rad50 strain (AID 155);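 further: 0% = growth of vehicle-only cultures of the same strain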; conditions: S. cerevisiae rad50 strain growth inhibition, stronger effect = higher value
Summary of the method: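 Compounds were tested on a yeast strain with an engineered DNA damage repair alteration; the reported value is growth inhibition normalised to vehicle treatment.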

[5] = NCI Yeast Anticancer Drug Screen. Data for the mec2-1 strain (AID 157); conditions: S. cerevisiae mec2-1 strain, stronger effect = higher value
Summary of the method: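 Test agents were screened against the mec2-1 yeast strain, with defined DNA repair or cell cycle alteration. Growth was scored as inhibition against vehicle-only controls.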

[6] = NCI Yeast Anticancer Drug Screen. Data for the rad14 strain (AID 159);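 further: 0% = growth of vehicle-treated control cultures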; conditions: S. cerevisiae rad14 strain growth inhibition, stronger effect = higher value
Summary of the method: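 Compound-treated yeast with a defined DNA-repair lesion; growth inhibition normalised to vehicle-treated cultures.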

[7] = NCI Yeast Anticancer Drug Screen. Data for the sgs1 mgt1 strain (AID 161);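 further: 0% = growth of cultures given vehicle only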; conditions: S. cerevisiae sgs1 mgt1 strain, stronger effect = higher value
Summary of the method: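 Inhibition of yeast growth, normalised to vehicle-treated controls, is reported for a strain bearing genetic alterations in DNA damage repair.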

[8] = NCI Yeast Anticancer Drug Screen. Data for the CLN2oe strain (AID 163);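 further: 0% = growth of vehicle-only control cultures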; conditions: S. cerevisiae CLN2oe strain, stronger effect = higher value
Summary of the method: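 Here, growth inhibition in a cell-cycle-altered yeast strain after compound exposure was quantified against vehicle control growth.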

[9] = NCI Yeast Anticancer Drug Screen. Data for the cln2 rad14 strain (AID 165);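 further: 0% = growth equal to vehicle treated cultures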; conditions: S. cerevisiae cln2 rad14 strain, stronger effect = higher value
Summary of the method: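 Growth of compound-exposed yeast (cln2 rad14 genotype) measured and expressed as inhibition relative to vehicle.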

[10] = NCI Yeast Anticancer Drug Screen. Data for the bub3 strain (AID 167); conditions: S. cerevisiae bub3 mutant strain, stronger effect = higher value
Summary of the method: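 Growth of a checkpoint-deficient yeast mutant is measured after compound exposure. Values represent inhibition relative to vehicle.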

[11] = NCI Yeast Anticancer Drug Screen. Data for the wt2 strain (AID 169);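 further: 0% = growth of vehicle-treated yeast cultures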; conditions: S. cerevisiae wt2 strain growth inhibition, stronger effect = higher value
Summary of the method: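 Genetically defined yeast strains from a DNA-repair/cell-cycle panel were used. Compound-exposed yeast growth was measured, and the inhibition was calculated relative to vehicle treatment.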

[12] = NCI Yeast Anticancer Drug Screen. Data for the mlh1 strain (AID 171);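 further: 0% = growth of vehicle-treated control cultures of the same strain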; conditions: S. cerevisiae mlh1 strain growth inhibition, stronger effect = higher value
Summary of the method: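 Here the genetically defined yeast mutant is grown with each compound, and the extent to which its growth falls below that of vehicle-exposed cells is reported.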

[13] = NCI Yeast Anticancer Drug Screen. Data for the sgs1 strain (AID 173);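 further: 0% = growth of vehicle-only control cultures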; conditions: S. cerevisiae sgs1 mutant, stronger effect = higher value
Summary of the method: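 Relative growth inhibition, referenced to vehicle, was determined in a yeast strain with a defined alteration affecting DNA damage repair or cell cycle control after compound exposure.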

[14] = NCI Yeast Anticancer Drug Screen. Data for the mlh1 rad18 strain (AID 175); conditions: S. cerevisiae mlh1 rad18 strain growth inhibition, stronger effect = higher value
Summary of the method: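 In this whole-cell yeast screen, a strain with altered DNA damage repair is challenged with compound, and its growth is measured against matched vehicle-treated controls.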

[15] = NCI Yeast Anticancer Drug Screen. Data for the rad18 strain (AID 177); conditions: S. cerevisiae rad18 mutant growth inhibition, stronger effect = higher value
Summary of the method: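 Screen uses a yeast strain with a defined lesion in DNA damage repair; compound effect is read as loss of growth compared to untreated vehicle cultures.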

[16] = at 5.0 µM (retest, dose inferred, filed as 0.5)
[17] = at 50.0 µM (retest, dose inferred, filed as 5.0)

Measured: growth inhibition

O=C1C=CC(=O)N1c1ccc(I)cc1
inactive: [1]; at 1.2 µM 12% | [1]; at 3.7 µM 26% | [2]; at 1.2 µM -9% | [2]; at 3.7 µM 33% | [3]; at 1.2 µM 59% | [4]; at 1.2 µM 21% | [4]; at 3.7 µM 37% | [4]; [16] 26% | [4]; [17] 54% | [5]; at 1.2 µM 12% | [5]; at 3.7 µM 41% | [5]; [16] 31% | [5]; [17] 65% | [6]; at 1.2 µM 11% | [6]; at 3.7 µM 28% | [8]; at 1.2 µM 13% | [8]; at 3.7 µM 26% | [9]; [16] 56% | [10]; at 1.2 µM 5% | [10]; at 3.7 µM 15% | [11]; at 1.2 µM -2% | [11]; at 3.7 µM 16% | [12]; at 1.2 µM 13% | [12]; at 3.7 µM 40% | [13]; at 1.2 µM 29% | [14]; [16] 17% | [15]; at 1.2 µM 27% | [15]; at 3.7 µM 35% | [15]; at 11.0 µM 49%
active: [1]; at 11.0 µM 97% | [1]; at 33.0 µM 99% | [1]; at 100.0 µM 98% | [2]; at 11.0 µM 96% | [2]; at 33.0 µM 99% | [2]; at 100.0 µM 98% | [3]; at 3.7 µM 70% | [3]; at 11.0 µM 99% | [3]; at 33.0 µM 100% | [3]; at 100.0 µM 99% | [4]; at 11.0 µM 96% | [4]; at 33.0 µM 98% | [4]; at 50.0 µM 92% | [4]; at 100.0 µM 98% | [5]; at 11.0 µM 99% | [5]; at 33.0 µM 99% | [5]; at 50.0 µM 93.7% | [5]; at 100.0 µM 100% | [6]; at 11.0 µM 97% | [6]; at 33.0 µM 99% | [6]; at 100.0 µM 98% | [7]; [16] 97% | [7]; [17] 100% | [7]; at 50.0 µM 93.6% | [8]; at 11.0 µM 96% | [8]; at 33.0 µM 100% | [8]; at 100.0 µM 99% | [9]; [17] 100% | [9]; at 50.0 µM 92.1% | [10]; [16] 100% | [10]; at 11.0 µM 98% | [10]; at 33.0 µM 99% | [10]; [17] 99% | [10]; at 50.0 µM 92.4% | [10]; at 100.0 µM 98% | [11]; at 11.0 µM 81% | [11]; at 33.0 µM 100% | [11]; at 100.0 µM 99% | [12]; at 11.0 µM 98% | [12]; at 33.0 µM 100% | [12]; at 100.0 µM 99% | [13]; at 3.7 µM 76% | [13]; at 11.0 µM 100% | [13]; at 33.0 µM 100% | [13]; at 100.0 µM 100% | [14]; [17] 72% | [14]; at 50.0 µM 92.2% | [15]; at 33.0 µM 99% | [15]; at 100.0 µM 99%
